According to PubChem BioAssay (NCI):
This is part of a sample that, as a whole, favours compounds with a hit. Of some 83,000 tested, about 20% had one in any assay.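 Values shown are percent growth following 48 h exposure of cells in 96-well plates to a single concentration of compound; below 10 was considered active.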 A number with no mark means an inactive call. Calls of active or inactive are those of the source.

Legend:
Assay in all cases: NCI-60 one-dose screen, 48 h (100 = growth as untreated, 0 = no growth, -100 = all killed)
Conditions in all cases: 10 µM unless noted
NCI-H23 lung = system: NCI-H23 lung
NCI-H322M lung = system: NCI-H322M lung
HOP-62 NSCLC = system: HOP-62 NSCLC
NCI-H460 lung = system: NCI-H460 lung
HOP-92 NSCLC = system: HOP-92 NSCLC
A549/ATCC NSCLC = system: A549/ATCC NSCLC
786-0 renal = system: 786-0 renal
COLO 205 colon = system: COLO 205 colon
DU-145 prostate = system: DU-145 prostate
K-562 leukemia = system: K-562 leukemia
MALME-3M melanoma = system: MALME-3M melanoma
MDA-MB-231 breast = system: MDA-MB-231 breast
RXF 393 renal = system: RXF 393 renal
SF-268 CNS = system: SF-268 CNS
SF-295 CNS = system: SF-295 CNS
SF-539 CNS = system: SF-539 CNS
UACC-257 melanoma = system: UACC-257 melanoma
M14 melanoma = system: M14 melanoma
HCT-15 colon = system: HCT-15 colon
NCI-H522 lung = system: NCI-H522 lung

| Compound | growth (NCI-H23 lung) | growth (NCI-H322M lung) | growth (HOP-62 NSCLC) | growth (NCI-H460 lung) | growth (HOP-92 NSCLC) | growth (A549/ATCC NSCLC) | growth (786-0 renal) | growth (COLO 205 colon) | growth (DU-145 prostate) | growth (K-562 leukemia) | growth (MALME-3M melanoma) | growth (MDA-MB-231 breast) | growth (RXF 393 renal) | growth (SF-268 CNS) | growth (SF-295 CNS) | growth (SF-539 CNS) | growth (UACC-257 melanoma) | growth (M14 melanoma) | growth (HCT-15 colon) | growth (NCI-H522 lung) |
| --- | --- | --- | --- | --- | --- | --- | --- | --- | --- | --- | --- | --- | --- | --- | --- | --- | --- | --- | --- | --- |
| CC(=O)c1ccc2oc(=O)n(Cc3ccc(C#N)cc3)c(=O)c2c1 | 103% | 100% | 103% | 106% | 95.2% | 103% | 103% | 114% | 111% | 117% | 96.9% | 107% | 114% | 99.1% | 99.1% | 96.8% | 108% | 108% | 98.9% |  |
| O=C(CN1C(=O)/C(=C\c2ccc(Cl)cc2)SC1=S)Nc1ncc(Cc2ccc(Cl)cc2)s1 | 100% | 107% | 105% | 100% | 101% | 108% | 106% | 110% | 106% | 105% | 99.4% | 104% | 110% | 97.4% | 101% | 94.3% | 104% | 102% | 103% |  |
| COc1cc([C@@H]2NC(=O)NC(C)=C2C(=O)Nc2nc(-c3ccc(Cl)cc3)cs2)ccc1O | 96.3% | 95.4% | 86.1% | 102% | 103% |  | 98.4% | 116% | 102% | 99.9% | 95.4% | 92.6% |  | 94% | 98.2% | 95.7% | 104% | 94.2% | 100% | 84% |
| CCCSC1=NC2C(N(CC)C(=O)N2CC)N1/N=C/C=C/c1ccccc1[N+](=O)[O-] (stereo not given) | 46.5% | 57.5% | 49.8% | 5.1% (active) | 102% |  | 33.4% | 0.744% (active) | 19.8% | 8.86% (active) | 74.3% | 22.6% | 0.465% (active) | 48.1% | 12.9% | -11.9% (active) | 70.8% | 1.77% (active) | 16.1% | 0.595% (active) |
| Cc1cc2c(c(C)c1Cl)C(=O)/C(=C/c1cccc([N+](=O)[O-])c1)O2 | 90.3% | 98.7% | 107% | 101% | 114% | 89.6% | 101% | 123% | 104% | 99.9% | 97.1% | 92.7% | 107% | 100% | 95.1% | 95% | 88.2% | 98.9% | 99.7% |  |
| CCN1C(=O)N(c2ccccc2)C2NN=c3s/c(=C4\C(=O)N(C(C)C)c5ccccc54)c(=O)n3C21 (stereo not given) | 46.5% | 54.4% | 36.2% | 5.98% (active) | 95.7% | 21% | 28.3% | 2.82% (active) | 9.07% (active) | 10.6% | 65.2% | 32.9% | -6.1% (active) | 36.7% | 17.9% | -2.62% (active) | 76.4% | 10.9% | 17.7% |  |
| COc1cc(C=C2C(=O)N(C)C(=O)N(C)C2=O)cc(CN2CCCCC2)c1O | 96.6% | 102% | 93.1% | 108% | 101% | 100% | 95.5% | 111% | 104% | 96.4% | 93.3% | 98.1% | 116% | 94.1% | 104% | 100% | 104% | 102% | 104% |  |
| Clc1ncccc1Nc1ccc2nnc(-c3ccncc3)n2n1 | 93.2% | 106% | 102% | 103% | 110% | 102% | 101% | 109% | 107% | 66.8% | 98.5% | 105% | 114% | 93.3% | 105% | 99.7% | 102% | 98.6% | 87.1% |  |
| CCN1C(=O)N(CC)C2Nn3c(s/c(=C4\C(=O)N(C(C)C)c5ccccc54)c3=O)=NC21 (stereo not given) | 36.6% | 61.3% | 51.8% | 21.3% | 13.9% |  | 49.1% | 7.65% (active) | 38% | 13.8% | 71.4% | 24% | 44.5% | 51.8% | 19% | 11.5% | 28.9% | 21.9% | 22.3% | 27.2% |
| COc1ccc(/C=C2\N=C(c3ccccc3)N(c3ccc(-c4nc5ccc(C)cc5s4)cc3)C2=O)cc1 | 87.1% | 60.3% | 99.2% | 89.6% | 82.4% |  | 91% | 97.1% | 77.9% | 82.4% | 94.6% |  | 99% | 61.1% | 75.5% | 93.3% | 111% | 98.9% | 82.1% | 67.1% |
| Clc1ccc(Nc2scc3[n+]2CCC3)cc1 | 92.7% | 101% | 99.8% | 102% | 81% |  | 94.9% | 120% | 101% |  | 95.9% | 95.9% |  | 93.2% | 94.5% | 97.1% | 94% | 103% | 93.4% | 93.5% |
| O=C(CSc1ncccc1C(=O)O)Nc1ccc(Oc2ccccc2)cc1 | 104% | 99% | 93.8% | 102% | 102% | 98% | 99.8% | 108% | 110% | 94.4% | 99.3% | 124% | 107% | 105% |  | 106% | 100% | 98.7% | 104% |  |
| O=c1oc2ccc(Cl)cc2c(=O)n1-c1ccc(I)cc1F | 2.29% (active) | 6.37% (active) | 0.787% (active) | 2.33% (active) | -16.5% (active) | 7.89% (active) | 2.82% (active) | 53% | 15.6% | 7.73% (active) | -29.2% (active) | -20.5% (active) | -5.52% (active) | 8.08% (active) | -57.8% (active) | 2.55% (active) | -16.9% (active) | 2.42% (active) | 3.56% (active) |  |
| COC(=O)/C(CCC=C(C)C)=C1\[C@@H](OC(C)=O)C[C@@]2(C)[C@H]1C[C@@H](O)[C@H]1[C@@]3(C)CC[C@H](NC(=O)c4cnccn4)[C@@H](C)[C@@H]3CC[C@@]12C | 103% | 108% | 102% | 109% | 100% |  | 92.2% | 110% | 93.7% | 85.5% | 100% | 96.5% | 107% | 94.8% | 103% | 105% | 110% | 99.8% | 96.3% | 89.6% |
| O=C(Nc1ccc(N2CCNCC2)cn1)c1[nH]ncc1Nc1ncnc2sccc12 | 18.4% | 59.1% | 73% | 43.1% | 52.5% | 4.12% (active) | -43.6% (active) | 29% | 41.9% | -60.1% (active) | -67.7% (active) | -35.8% (active) | 46.6% | 40.8% | 97.3% | -28.8% (active) | 69.8% | -61.3% (active) | 69.7% |  |
